Data reported in PubChem BioAssay (NCI).
About 79,000 compounds went through this panel and 15% of them were active in at least one assay; those are over-represented in the sample as a whole. Unmarked numbers belong to inactive results. Calls of active or inactive are those of the source. No stated cut-off is given here; in the data, active means growth inhibition above about 70%; inactive means the rest.

Tests used:
[1] = NCI Yeast Anticancer Drug Screen. Data for the rad50 strain (AID 155);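 further: 0% = growth of vehicle-only cultures of the same strain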; conditions: S. cerevisiae rad50 strain growth inhibition; at 50.0 µM; active compounds read high
Method in brief: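 Cells are treated with compound, grown, and their growth is then scored against vehicle-only cultures of the same repair-deficient yeast strain.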

[2] = NCI Yeast Anticancer Drug Screen. Data for the mec2-1 strain (AID 157); conditions: S. cerevisiae mec2-1 strain, at 50.0 µM, active compounds read high
Method in brief: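 Using mec2-1 yeast: add compound, measure growth, express inhibition versus vehicle-treated cultures.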

[3] = NCI Yeast Anticancer Drug Screen. Data for the sgs1 mgt1 strain (AID 161);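 further: 0% = growth of cultures given vehicle only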; conditions: S. cerevisiae sgs1 mgt1 strain, at 50.0 µM, active compounds read high
Method in brief: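 Growth of a repair-deficient yeast mutant was monitored after compound treatment and expressed as inhibition relative to vehicle-treated cultures.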

[4] = NCI Yeast Anticancer Drug Screen. Data for the cln2 rad14 strain (AID 165);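 further: 0% = growth equal to vehicle treated cultures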; conditions: S. cerevisiae cln2 rad14 strain, at 50.0 µM, active compounds read high
Method in brief: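 Yeast strain cln2 rad14, bearing defects in cell cycle control and DNA repair, serves as the test system; values reflect growth inhibition compared with vehicle.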

[5] = NCI Yeast Anticancer Drug Screen. Data for the bub3 strain (AID 167); conditions: S. cerevisiae bub3 mutant strain, at 50.0 µM, active compounds read high
Method in brief: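 Part of a panel of yeast mutants defective in DNA damage repair or cell cycle regulation. Each strain is grown with compound, and inhibition is calculated relative to solvent-treated cultures.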

[6] = NCI Yeast Anticancer Drug Screen. Data for the mlh1 rad18 strain (AID 175); conditions: S. cerevisiae mlh1 rad18 strain growth inhibition; at 50.0 µM; active compounds read high
Method in brief: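 Steps: expose repair-defective yeast to compound; measure growth; express inhibition against vehicle-treated controls.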

SMILES | growth inhibition [1] | growth inhibition [2] | growth inhibition [3] | growth inhibition [4] [%] | growth inhibition [5] [%] | growth inhibition [6]
ClC(Cl)(Cl)SSC(=Nc1ccccc1)SSC(Cl)(Cl)Cl | 70.8% (active) | 21.4% | 51.6% | -0.8 | 64.3 | 69.5%
Cc1cc(O)c(/C=N/C(=O)NN)c(=O)o1 | -40.6% | -11.1% | -20.1% | -22.4 | -22.5 | -42.5%
COc1ccc2c(c1)CCC1C(=O)NN=C21 (stereo not given) | 12.8% | -4.1% | -5.6% | -43.4 | -23.1 | -8%
O=C1C(Cl)N(c2c(Cl)cccc2Cl)C1c1c[nH]c2ccccc12 (stereo not given) | -35.5% | -43.6% | -34.2% | -22.4 | -20.9 | -41.8%
CCOC(=O)c1c(SC(=O)c2ccc(OC)cc2)n(-c2ccccc2)c(=S)n(-c2ccccc2)c1=O | 16.2% | 0.75% | 3.75% | 8.55 | 16.8 | 12.8%
CCOc1c(/C=C\c2cc(/C=C/c3cccc(OC)c3OCC)c([N+](=O)[O-])cc2[N+](=O)[O-])cccc1OC | 16.4% | -13.7% | 1.75% | -36.6 | -4.45 | 9.55%
O=C(O)c1ccc(O)cc1O | 12.8% | 18.6% | -25.2% | -29.4 | -4.65 | -2.5%
CCCCCCCCc1ccccc1 | 34.6% | 30.9% | 35.6% | 13.5 | 9.75 | 21.8%
CC1=CC(c2ccccc2)(c2ccccc2)c2ccccc21 | 0.1% | 3% | 5% | -19.1 | 1.7 | -17.4%
N#CC(NC12CC3CC(CC(C3)C1)C2)c1ccc2c(c1)OCO2 (stereo not given) | -14.9% | -5.6% | -20.9% | -17.1 | -47.8 | -44.4%
COC1OC(COS(C)(=O)=O)C(OS(C)(=O)=O)C(OC(=O)c2ccccc2)C1OS(C)(=O)=O (stereo not given) | -6.25% | 8% | -9.6% | 1.15 | -0.85 | 20.6%
O=CNn1cn[nH]c1=S | 1.9% | -2.65% | -17.6% | 4.25 | 8.75 | 6.95%
CC(=O)OC[C@]1(C)CCCC2(C)C1CCC1C=C(C)[C@H]3CCC12C3 (stereo not given in full) | 2.05% | -2.85% | -17.8% | -1.65 | -3.1 | 11.3%
O=C(c1ccccc1)C(c1ccccc1)C1(O)C(=O)Nc2c(Cl)ccc(Cl)c21 (stereo not given) | -18.1% | 10.6% | 5% | -0.05 | -8.1 | -29.2%
C#[N+]CCOP(=O)(OCC1OC(n2cc(C)c(=O)[nH]c2=O)CC1N=[N+]=[N-])O[C@H]1CC[C@@]2(C)C(=CC[C@H]3[C@@H]4CC[C@H](C(C)/C=C/C(CC)C(C)C)[C@@]4(C)CC[C@@H]32)C1 (stereo not given in full) | -32.3% | -14.4% | -23.1% | -7.4 | 7.5 | -19.1%
CC(C)(C)c1ccc(SCC#CCOc2ccc(Cl)cc2)cc1 | -6.2% | 4.2% | -4.8% | -23.6 | -7.3 | -20.4%
C/C=C(/C=O)[C@@H]1CC2c3c(c4ccccc4n3[C@@H](O)C1)CCN2C (stereo not given in full) | -5.45% | -17.6% | -4.4% | -1.1 | -33.2 | -16.6%
CN(NC(=O)Nc1cccc2ccccc12)c1ccccc1 | -4.7% | -16.2% | 14.7% | -63.8 | 1.65 | -6.85%
COc1c(O)c2c(=O)cc3c4c5c(cc(=O)c6c(O)c(OC)c(CC(C)O)c(c(c1CC(C)O)c24)c65)OCO3 (stereo not given) | 74.5% (active) | 97.8% (active) | 76.3% (active) | 37.5 | 5.55 | 70.5% (active)
O=C(NC1CCCCC1)Oc1ccc[nH]c1=O | -14.8% | -16.8% | -13.6% | -26.9 | 2.25 | -1.25%

SMILES | growth inhibition [1] | growth inhibition [2] | growth inhibition [3] | growth inhibition [4] [%] | growth inhibition [5] [%] | growth inhibition [6]
O=C(CI)NCC(O)CNC(=O)CI | 16.9% | 13.9% | 18% | 27.6 | 9.2 | 36.5%
CC1(CCl)Nc2ccccc2C(=O)N1c1ccc(Cl)cc1 (stereo not given) | -2.45% | -13.9% | 8.95% | -2.05 | 20.9 | -0.5%
ON(C=Nc1ccccc1)c1ccccc1 | 17% | 19.1% | 6.35% | -11.5 | -3.25 | 7.05%
COC(=O)c1c(C)cc(C)c(C(C)=O)c1O | -16.9% | -14.8% | 0% | -18.7 | 0.75 | -16.1%
CCOC(=O)C(N=Cc1ccc([N+](=O)[O-])cc1)C(O)c1ccc([N+](=O)[O-])cc1 (stereo not given) | 9.55% | 5.15% | 1.8% | 14.9 | 2.2 | 7.75%
[Cl][Pt+2][Cl].[NH-]C1CCCCC1C1CCCCC1[NH-] (stereo not given) | 14.6% | -12.4% | -29.2% | -41.2 | -29.8 | -27.4%
Cc1ccc([N+](=O)[O-])cc1NC(=O)Nc1cccc(Cl)c1Cl | 3.55% | 2.95% | 9.8% | 9 | 18.1 | 11.1%
O=C(CCCCCC(=O)N1CC(CCl)c2ccc([N+](=O)[O-])cc21)N1CC(CCl)c2ccc([N+](=O)[O-])cc21 (stereo not given) | -28.8% | -39.8% | -15.6% | -4.5 | -2.9 | -55.4%
CCCCCCCCCCCCc1ccc(CS)cc1 | 40.9% | 36.3% | 54% | -1.7 | 51.3 | 32.6%
Cc1c(C)c(C(Cl)(Cl)Cl)c(C)c(C)c1Br | -0.7% | 4.8% | -0.75% | 8.15 | 3.6 | -7.3%
N#CC(C(=O)CCC(=O)C(C#N)c1c(Cl)cccc1Cl)c1c(Cl)cccc1Cl (stereo not given) | -18.3% | 7.3% | -12.5% | -41.5 | 6.55 | -11.1%
O=C1Cc2c([nH]c3ccc(Cl)cc23)-c2ccccc2N1 | 5.55% | 2.1% | -50.9% | 13.8 | -7.9 | 17.1%
CCCCCCCCCCCO | -5.75% | -13.2% | -3.8% | -6.8 | 2.15 | -18.8%
O=C1CCCCC1CC1(O)C(=O)NC2CCC(Br)CC21 (stereo not given) | -11.6% | -3.3% | 21.6% | 8.75 | 18.7 | 5.6%
CCN(CC)c1ccc2cc(-c3nc4ccccc4s3)c(=O)oc2c1 | 12.4% | -18.1% | -9.5% | -3.05 | -11.5 | 4.8%
c1ccc(CC2CO2)cc1 (stereo not given) | -2.7% | -17.8% | -1.4% | -15.2 | -0.2 | -7.9%
COc1ccc(CNC(=O)C2C(=O)C(=O)N(Cc3ccc(OC)c(OC)c3)C2=O)cc1OC (stereo not given) | 20.8% | -5.45% | -0.9% | 17.1 | -1.25 | 14.7%
CSc1nc2c(nc(N)n2C2OC(CO)C(O)C(O)C2O)c(=O)n1C (stereo not given) | 3.1% | 20% | 26.3% | 33.9 | 11.2 | 39.4%
C/C=C(\C(=C\C)c1ccc(OC(=O)c2ccccc2)c(C2CCCCC2)c1)c1ccc(O)c(C2CCCCC2)c1 | 49% | 34.5% | 44.9% | 30.4 | 2.95 | 45.8%
C1=C2CCc3ccc(o3)CCC(=C1)O2 | 7.55% | 14.8% | 10.2% | -23.7 | -0.05 | 1.35%
